Measurements as given in PubChem BioAssay (NCI).
The panel holds about 79,000 compounds, 15% with a hit somewhere; the sample as a whole holds those more often. Values without a mark were called inactive. Activity calls are given as the source filed them. Cut-off read from the data, not from the text of the source: active = growth inhibition above about 70%; inactive = the rest.

Experiments:
[1] = NCI Yeast Anticancer Drug Screen. Data for the rad52 strain (AID 147);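 note: 0% = growth of vehicle-treated control cultures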; conditions: S. cerevisiae rad52 mutant growth inhibition, active compounds read high
In short: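 Inhibition of yeast growth, referenced to vehicle controls, was the measured output for a strain with defective DNA damage repair.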

[2] = NCI Yeast Anticancer Drug Screen. Data for the wt1 strain (AID 149);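 note: 0% = growth of vehicle-treated wt1 cultures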; conditions: S. cerevisiae wt1 strain (SPY 50644) growth inhibition, active compounds read high
In short: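 Using yeast strain wt1, compound-induced growth inhibition was determined against vehicle-treated cultures.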

[3] = NCI Yeast Anticancer Drug Screen. Data for the rad50 strain (AID 155);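 note: 0% = growth of vehicle-only cultures of the same strain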; conditions: S. cerevisiae rad50 strain growth inhibition, active compounds read high
In short: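 Relative growth inhibition (compound vs vehicle) was measured in yeast with a defined repair-gene alteration.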

[4] = NCI Yeast Anticancer Drug Screen. Data for the mec2-1 strain (AID 157); conditions: S. cerevisiae mec2-1 strain, active compounds read high
In short: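 Each compound was tested on mec2-1 yeast, a strain altered in DNA damage repair or cell cycle control. Growth inhibition is reported relative to vehicle.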

[5] = NCI Yeast Anticancer Drug Screen. Data for the rad14 strain (AID 159);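 note: 0% = growth of vehicle-treated control cultures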; conditions: S. cerevisiae rad14 strain growth inhibition, active compounds read high
In short: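 Screen for anticancer potential: a yeast strain altered in DNA damage repair is grown with compound, and reduced growth is quantified against vehicle controls.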

[6] = NCI Yeast Anticancer Drug Screen. Data for the sgs1 mgt1 strain (AID 161);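 note: 0% = growth of cultures given vehicle only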; conditions: S. cerevisiae sgs1 mgt1 strain, active compounds read high
In short: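 Test agents were incubated with a DNA-repair-mutant yeast strain. Growth was then read and compared against vehicle-treated controls.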

[7] = NCI Yeast Anticancer Drug Screen. Data for the cln2 rad14 strain (AID 165);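 note: 0% = growth equal to vehicle treated cultures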; conditions: S. cerevisiae cln2 rad14 strain, active compounds read high
In short: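 Test compounds were added to cln2 rad14 yeast cultures; inhibition of growth was then determined by comparison with vehicle treatment.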

[8] = NCI Yeast Anticancer Drug Screen. Data for the bub3 strain (AID 167); conditions: S. cerevisiae bub3 mutant strain, active compounds read high
In short: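 Screening used yeast with an engineered genetic alteration affecting cell cycle control. Compound-exposed cultures were compared with vehicle cultures, and reduced growth was taken as inhibition.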

[9] = NCI Yeast Anticancer Drug Screen. Data for the wt2 strain (AID 169);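 note: 0% = growth of vehicle-treated yeast cultures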; conditions: S. cerevisiae wt2 strain growth inhibition, active compounds read high
In short: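 The panel's yeast strains carry defined changes in DNA repair or cell cycle genes. Each strain is grown with compound, and growth loss is scored relative to vehicle.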

[10] = NCI Yeast Anticancer Drug Screen. Data for the mlh1 strain (AID 171);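 note: 0% = growth of vehicle-treated control cultures of the same strain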; conditions: S. cerevisiae mlh1 strain growth inhibition, active compounds read high
In short: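 Inhibition values reflect reduced yeast growth in the presence of compound, referenced to vehicle controls, using a strain chosen for its alteration in DNA repair or cell cycle control.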

[11] = NCI Yeast Anticancer Drug Screen. Data for the sgs1 strain (AID 173);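 note: 0% = growth of vehicle-only control cultures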; conditions: S. cerevisiae sgs1 mutant, active compounds read high
In short: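 Vehicle-treated cultures served as reference for growth inhibition of a yeast strain altered in DNA damage repair or cell cycle control after compound exposure.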

[12] = NCI Yeast Anticancer Drug Screen. Data for the mlh1 rad18 strain (AID 175); conditions: S. cerevisiae mlh1 rad18 strain growth inhibition, active compounds read high
In short: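 Inhibition values reflect reduced growth of mutant yeast versus vehicle-treated controls following compound exposure; the mutations affect DNA damage repair.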

[13] = NCI Yeast Anticancer Drug Screen. Data for the rad18 strain (AID 177); conditions: S. cerevisiae rad18 mutant growth inhibition, active compounds read high
In short: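 Steps: expose repair-mutant yeast to compound; measure growth; express as inhibition relative to vehicle control.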

[14] = at 5.0 µM (retest, dose inferred, filed as 0.5)
[15] = at 50.0 µM (retest, dose inferred, filed as 5.0)

Compound: CC[C@]1(O)CC(OC2CC(N(C)C)C(O)C(C)O2)c2c(cc3c(c2O)C(=O)c2c(O)cccc2C3=O)[C@@H]1C(=O)OC (stereo partly drawn)
- growth inhibition ([1]; at 1.2 µM): 31%
- growth inhibition ([1]; at 3.7 µM): 77% (active)
- growth inhibition ([1]; at 11.0 µM): 86% (active)
- growth inhibition ([1]; at 33.0 µM): 94% (active)
- growth inhibition ([1]; at 100.0 µM): 96% (active)
- growth inhibition ([2]; at 1.2 µM): -2%
- growth inhibition ([2]; at 3.7 µM): -4%
- growth inhibition ([2]; at 11.0 µM): -1%
- growth inhibition ([2]; at 33.0 µM): 91% (active)
- growth inhibition ([2]; at 100.0 µM): 96% (active)
- growth inhibition ([3]; at 1.2 µM): 33%
- growth inhibition ([3]; at 3.7 µM): 75% (active)
- growth inhibition [3, 14]: 50%
- growth inhibition ([3]; at 11.0 µM): 87% (active)
- growth inhibition ([3]; at 33.0 µM): 96% (active)
- growth inhibition [3, 15]: 95% (active)
- growth inhibition ([3]; at 50.0 µM): 91.6% (active)
- growth inhibition ([3]; at 100.0 µM): 97% (active)
- growth inhibition ([4]; at 1.2 µM): -16%
- growth inhibition ([4]; at 3.7 µM): -14%
- growth inhibition [4, 14]: 4%
- growth inhibition ([4]; at 11.0 µM): 7%
- growth inhibition ([4]; at 33.0 µM): 79% (active)
- growth inhibition [4, 15]: 95% (active)
- growth inhibition ([4]; at 50.0 µM): 93% (active)
- growth inhibition ([4]; at 100.0 µM): 95% (active)
- growth inhibition ([5]; at 1.2 µM): -12%
- growth inhibition ([5]; at 3.7 µM): -18%
- growth inhibition ([5]; at 11.0 µM): 0%
- growth inhibition ([5]; at 33.0 µM): 81% (active)
- growth inhibition ([5]; at 100.0 µM): 96% (active)
- growth inhibition [6, 14]: 36%
- growth inhibition [6, 15]: 96% (active)
- growth inhibition ([6]; at 50.0 µM): 93% (active)
- growth inhibition [7, 14]: 15%
- growth inhibition [7, 15]: 92% (active)
- growth inhibition ([7]; at 50.0 µM): 90.4% (active)
- growth inhibition ([8]; at 1.2 µM): 33%
- growth inhibition ([8]; at 3.7 µM): 32%
- growth inhibition [8, 14]: 21%
- growth inhibition ([8]; at 11.0 µM): 36%
- growth inhibition ([8]; at 33.0 µM): 93% (active)
- growth inhibition [8, 15]: 97% (active)
- growth inhibition ([8]; at 50.0 µM): 92% (active)
- growth inhibition ([8]; at 100.0 µM): 98% (active)
- growth inhibition ([9]; at 1.2 µM): -6%
- growth inhibition ([9]; at 3.7 µM): -6%
- growth inhibition ([9]; at 11.0 µM): 41%
- growth inhibition ([9]; at 33.0 µM): 95% (active)
- growth inhibition ([9]; at 100.0 µM): 97% (active)
- growth inhibition ([10]; at 1.2 µM): -4%
- growth inhibition ([10]; at 3.7 µM): 6%
- growth inhibition ([10]; at 11.0 µM): 9%
- growth inhibition ([10]; at 33.0 µM): 90% (active)
- growth inhibition ([10]; at 100.0 µM): 96% (active)
- growth inhibition ([11]; at 1.2 µM): -8%
- growth inhibition ([11]; at 3.7 µM): -2%
- growth inhibition ([11]; at 11.0 µM): 14%
- growth inhibition ([11]; at 33.0 µM): 92% (active)
- growth inhibition ([11]; at 100.0 µM): 96% (active)
- growth inhibition [12, 14]: 22%
- growth inhibition [12, 15]: 95% (active)
- growth inhibition ([12]; at 50.0 µM): 91% (active)
- growth inhibition ([13]; at 1.2 µM): 6%
- growth inhibition ([13]; at 3.7 µM): -9%
- growth inhibition ([13]; at 11.0 µM): 2%
- growth inhibition ([13]; at 33.0 µM): 95% (active)
- growth inhibition ([13]; at 100.0 µM): 97% (active)
